Holding throughout (settings): mRNA level, 48 h; actives raise or lower the signal
Read-out in experiment [1]: Bcl-2 (BAX) gene, BAX (gene 581)
Description: LTEA_HepaRG_BAX: Life Technologies and Expression Analysis (LTEA) Assay for Bcl-2 (BAX) gene using HepaRG (AID 2283470). The method in brief:
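qRT-PCR read-out of BAX mRNA, normalized to three housekeeping genes, after 48 h chemical exposure of human HepaRG cells in serum-free induction medium; eight-point half-log series, top 100 uM, 0.5% DMSO vehicle; bidirectional fit versus DMSO.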

Read-out in experiment [2]: adenosine kinase (ADK) gene, ADK (gene 132)
In words: LTEA_HepaRG_ADK: Life Technologies and Expression Analysis (LTEA) Assay for adenosine kinase (ADK) gene using HepaRG (AID 2283471). The essentials: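 HepaRG (human liver), 48 h chemical exposure, 8-pt half-log series, top 100 uM, 0.5% DMSO vehicle. Readout: ADK mRNA by qRT-PCR vs housekeeping genes; bidirectional curve fit relative to DMSO baseline.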

Read-out in experiment [3]: Alpha-fetoprotein (AFP) gene, AFP (gene 174)
Description: LTEA_HepaRG_AFP: Life Technologies and Expression Analysis (LTEA) Assay for Alpha-fetoprotein (AFP) gene using HepaRG (AID 2283472). The essentials: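 qRT-PCR (Fluidigm TaqMan) readout of AFP transcript, normalized to three housekeeping genes, fitted bidirectionally against 0.5% DMSO baseline. HepaRG cells received chemicals for 48 h in serum-free induction medium, top concentration 100 uM, half-log steps.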

Read-out in experiment [4]: BCL2L11 (gene 10018)
In words: LTEA_HepaRG_BCL2L11: Life Technologies and Expression Analysis (LTEA) Assay for Bcl-2 (BCL2L11) gene using HepaRG (AID 2283473). The method in brief:
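Differentiated human HepaRG cells in serum-free induction medium were exposed in duplicate for 48 h to eight concentrations (top 100 uM, half-log steps, 0.5% DMSO). BCL2L11 mRNA was quantified by TaqMan qRT-PCR, normalized to ACTB/GAPDH/POLR2A, bidirectional fit versus DMSO.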

Read-out in experiment [5]: Apoptosis regulator Bcl-2 (Homo sapiens) (UniProt P10415)
Description: LTEA_HepaRG_BCL2: Life Technologies and Expression Analysis (LTEA) Assay for Bcl-2 gene using HepaRG (AID 2283475). The method in brief:
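qRT-PCR read-out (Fluidigm TaqMan) of BCL2 transcript, normalised to three housekeeping genes, after 48 h chemical exposure of HepaRG cells; 8-point half-log series, top 100 uM, 0.5% DMSO vehicle. Gain or loss of signal fitted relative to DMSO baseline.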

Read-out in experiment [6]: Bcl-2 (BID) gene, BID (gene 637)
In words: LTEA_HepaRG_BID: Life Technologies and Expression Analysis (LTEA) Assay for Bcl-2 (BID) gene using HepaRG (AID 2283476). The essentials: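 HepaRG, 48 h exposure, 8-pt half-log series, top 100 uM, 0.5% DMSO vehicle, duplicates. Readout: BID mRNA by TaqMan qRT-PCR; housekeeping-normalized; bidirectional curve fit vs DMSO baseline.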

Read-out in experiment [7]: Caspase-3 (Homo sapiens) (UniProt P42574)
Description: LTEA_HepaRG_CASP3: Life Technologies and Expression Analysis (LTEA) Assay for cysteine-aspartic acid protease (CASP3) using HepaRG (AID 2283477). The essentials: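 Differentiated human HepaRG cells in serum-free induction medium were exposed 48 h to 8-point half-log concentrations from 100 uM (0.5% DMSO vehicle). CASP3 mRNA was measured by qRT-PCR, normalised to ACTB, GAPDH and POLR2A, with bidirectional fitting against DMSO.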

Read-out in experiment [8]: Cytochrome P450 (CYP24A1), CYP24A1 (gene 1591)
Description: LTEA_HepaRG_CYP24A1: Life Technologies and Expression Analysis (LTEA) Assay for Cytochrome P450 (CYP24A1) using HepaRG (AID 2283478). The method in brief: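 Differentiated HepaRG cells, pre-cultured 48 h, were exposed in duplicate for 48 h in serum-free induction medium to 8 half-log concentrations (top 100 uM, 0.5% DMSO). CYP24A1 mRNA was quantified by TaqMan qRT-PCR, normalized to ACTB/GAPDH/POLR2A, fitted bidirectionally versus DMSO.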

Read-out in experiment [9]: Cytochrome P450 (CYP1A2), CYP1A2 (gene 1544)
In words: LTEA_HepaRG_CYP1A2: Life Technologies and Expression Analysis (LTEA) Assay for Cytochrome P450 (CYP1A2) using HepaRG (AID 2283479). The method in brief:
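Differentiated human HepaRG cells in serum-free induction medium were exposed in duplicate for 48 h to 8-point half-log concentrations up to 100 uM in 0.5% DMSO. CYP1A2 mRNA measured by qRT-PCR, normalized to ACTB, GAPDH, POLR2A; bidirectional fit vs DMSO.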

Read-out in experiment [10]: cysteine-aspartic acid protease (CASP8), CASP8 (gene 841)
In words: LTEA_HepaRG_CASP8: Life Technologies and Expression Analysis (LTEA) Assay for cysteine-aspartic acid protease (CASP8) using HepaRG (AID 2283480). The method in brief:
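CASP8 transcript measured by TaqMan qRT-PCR with ACTB/GAPDH/POLR2A normalization, after 48 h chemical exposure of HepaRG cells in serum-free induction medium. Eight concentrations, top 100 uM, half-log steps, 0.5% DMSO vehicle; fits in both directions versus DMSO.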

Read-out in experiment [11]: Cytochrome P450 (CYP2B6), CYP2B6 (gene 1555)
Description: LTEA_HepaRG_CYP2B6: Life Technologies and Expression Analysis (LTEA) Assay for Cytochrome P450 (CYP2B6) using HepaRG (AID 2283481). The method in brief: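 Differentiated HepaRG cells, serum-free induction medium, exposed 48 h in duplicate to 8-point half-log concentrations from 100 uM in 0.5% DMSO. CYP2B6 mRNA by qRT-PCR, normalized to ACTB, GAPDH, POLR2A; bidirectional fit versus DMSO.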

Read-out in experiment [12]: Cytochrome P450 2C19 (Homo sapiens) (UniProt P33261)
Description: LTEA_HepaRG_CYP2C19: Life Technologies and Expression Analysis (LTEA) Assay for CYP2C19 using HepaRG (AID 2283482). The method in brief: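 Differentiated human HepaRG cells were exposed for 48 h in serum-free induction medium to 8 concentrations (top 100 uM, half-log steps, 0.5% DMSO). CYP2C19 mRNA was measured by qRT-PCR, normalized to ACTB/GAPDH/POLR2A, and fitted bidirectionally against DMSO.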

Read-out in experiment [13]: CYP2C8 (gene 1558)
Description: LTEA_HepaRG_CYP2C8: Life Technologies and Expression Analysis (LTEA) Assay for CYP2C8 using HepaRG (AID 2283483). The method in brief:
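CYP2C8 expression measured by TaqMan qRT-PCR and normalized to three housekeeping genes. HepaRG cultures were treated for 48 h with an eight-point half-log series topping at 100 uM, vehicle 0.5% DMSO, duplicates; fitted both directions against DMSO.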

Read-out in experiment [14]: CYP2C9 (gene 1559)
In words: LTEA_HepaRG_CYP2C9: Life Technologies and Expression Analysis (LTEA) Assay for CYP2C9 using HepaRG (AID 2283484). The essentials: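 CYP2C9 transcript level, quantified by TaqMan qRT-PCR against three housekeeping genes, was fitted bidirectionally relative to 0.5% DMSO. HepaRG cultures were treated 48 h, in duplicate, at eight half-log concentrations topping at 100 uM.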

Read-out in experiment [15]: CYP2E1 (gene 1571)
Description: LTEA_HepaRG_CYP2E1: Life Technologies and Expression Analysis (LTEA) Assay for CYP2E1 using HepaRG (AID 2283485). The essentials: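 CYP2E1 transcript was measured by TaqMan qRT-PCR in human HepaRG cultures after 48 h chemical exposure (top 100 uM, half-log steps, 0.5% DMSO vehicle). Housekeeping-gene normalization; gain or loss fitted relative to DMSO baseline.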

Read-out in experiment [16]: CYP4A11 (gene 1579)
Description: LTEA_HepaRG_CYP4A11: Life Technologies and Expression Analysis (LTEA) Assay for CYP4A11 using HepaRG (AID 2283486). The method in brief: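 Differentiated HepaRG cells, serum-free induction medium, exposed 48 h in duplicate to 8-point half-log series from 100 uM in 0.5% DMSO. CYP4A11 mRNA measured by qRT-PCR, normalized to ACTB, GAPDH, POLR2A; bidirectional fit versus DMSO.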

Read-out in experiment [17]: Pro-epidermal growth factor (Homo sapiens) (UniProt P01133)
In words: LTEA_HepaRG_EGF: Life Technologies and Expression Analysis (LTEA) Assay for Epidermal growth factor (EGF) using HepaRG (AID 2283489). The essentials:
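Differentiated human HepaRG cells, plated 48 h then switched to serum-free induction medium, were exposed for 48 h to test chemicals (8-point half-log series, top 100 uM, 0.5% DMSO). EGF mRNA was quantified by qRT-PCR, normalized to ACTB, GAPDH, POLR2A.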

Read-out in experiment [18]: Cytochrome P450 3A4 (Homo sapiens) (UniProt P08684)
Description: LTEA_HepaRG_CYP3A4: Life Technologies and Expression Analysis (LTEA) Assay for CYP3A4 using HepaRG (AID 2283487). The method in brief:
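CYP3A4 transcript measured by TaqMan qRT-PCR and normalized to three housekeeping genes after 48 h chemical exposure of human HepaRG cells. Top concentration 100 uM, half-log steps, 0.5% DMSO vehicle; gain or loss fitted against DMSO baseline.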

Read-out in experiment [19]: DNA damage-inducible transcript 3 (DDIT3), DDIT3 (gene 1649)
Description: LTEA_HepaRG_DDIT3: Life Technologies and Expression Analysis (LTEA) Assay for DNA damage-inducible transcript 3 (DDIT3) using HepaRG (AID 2283488). The essentials:
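qRT-PCR readout (Fluidigm TaqMan), housekeeping-normalized to ACTB, GAPDH, POLR2A. HepaRG cells, 48 h exposure, 8-point half-log series from 100 uM in 0.5% DMSO, duplicates. Gain or loss of signal fitted against DMSO baseline.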

Structures are written as SMILES. Active and inactive are the calls of the source. The calls were made as follows: active = hit-call score of the fitted dose curve at least 0.9, where 1 is the maximum; inactive = score below 0.9.

For orientation: AC50 means the concentration at which the activity in the assay is half-maximal.

Sequence of Caspase-3 (Homo sapiens) (P42574 whole entry, looked up): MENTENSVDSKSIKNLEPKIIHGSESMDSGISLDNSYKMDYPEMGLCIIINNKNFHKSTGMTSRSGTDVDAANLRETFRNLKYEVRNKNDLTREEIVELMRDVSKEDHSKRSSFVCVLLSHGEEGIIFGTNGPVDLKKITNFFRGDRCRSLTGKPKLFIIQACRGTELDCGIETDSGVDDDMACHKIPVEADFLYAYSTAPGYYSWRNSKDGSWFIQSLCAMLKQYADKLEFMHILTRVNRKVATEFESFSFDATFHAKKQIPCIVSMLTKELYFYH
Sequence of Cytochrome P450 2C19 (Homo sapiens) (P33261 whole entry, looked up): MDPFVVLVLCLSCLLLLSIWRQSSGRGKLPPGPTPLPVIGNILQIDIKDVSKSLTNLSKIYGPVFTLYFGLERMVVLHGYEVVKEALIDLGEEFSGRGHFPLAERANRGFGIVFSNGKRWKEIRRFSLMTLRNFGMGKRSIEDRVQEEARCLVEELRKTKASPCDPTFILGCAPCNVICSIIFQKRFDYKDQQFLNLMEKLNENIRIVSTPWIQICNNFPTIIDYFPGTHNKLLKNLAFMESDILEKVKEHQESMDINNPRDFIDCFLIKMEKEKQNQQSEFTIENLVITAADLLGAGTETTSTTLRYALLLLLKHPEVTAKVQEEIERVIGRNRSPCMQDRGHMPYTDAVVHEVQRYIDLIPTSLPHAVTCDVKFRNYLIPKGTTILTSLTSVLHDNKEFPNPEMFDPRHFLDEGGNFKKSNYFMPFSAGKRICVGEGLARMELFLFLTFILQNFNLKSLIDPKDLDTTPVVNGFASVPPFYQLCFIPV
Sequence of Apoptosis regulator Bcl-2 (Homo sapiens) (P10415 whole entry, looked up): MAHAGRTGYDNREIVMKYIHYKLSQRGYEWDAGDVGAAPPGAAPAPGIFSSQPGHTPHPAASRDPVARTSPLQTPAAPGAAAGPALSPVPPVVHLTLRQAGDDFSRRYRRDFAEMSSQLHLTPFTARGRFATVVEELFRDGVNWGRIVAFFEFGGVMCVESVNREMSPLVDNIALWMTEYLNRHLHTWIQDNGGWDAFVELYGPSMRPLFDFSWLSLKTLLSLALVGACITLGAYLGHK
Sequence of Cytochrome P450 3A4 (Homo sapiens) (P08684 whole entry, looked up): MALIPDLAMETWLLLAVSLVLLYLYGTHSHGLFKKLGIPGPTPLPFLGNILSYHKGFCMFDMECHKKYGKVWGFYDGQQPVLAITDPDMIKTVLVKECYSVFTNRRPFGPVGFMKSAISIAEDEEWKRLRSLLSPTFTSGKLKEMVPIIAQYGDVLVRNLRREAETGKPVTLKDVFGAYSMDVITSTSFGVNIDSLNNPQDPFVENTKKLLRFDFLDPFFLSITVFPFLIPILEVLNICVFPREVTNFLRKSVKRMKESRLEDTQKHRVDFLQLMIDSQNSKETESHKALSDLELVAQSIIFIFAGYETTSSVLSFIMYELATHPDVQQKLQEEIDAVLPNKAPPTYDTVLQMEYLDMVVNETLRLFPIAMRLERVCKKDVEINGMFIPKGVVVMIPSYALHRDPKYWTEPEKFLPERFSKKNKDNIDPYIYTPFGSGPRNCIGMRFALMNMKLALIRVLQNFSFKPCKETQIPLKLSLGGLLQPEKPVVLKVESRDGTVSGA

For `CC(C)COC(=O)CCCCC(=O)OCC(C)C`, the outcome in experiment [1], in [2], in experiment [3], in experiment [4], in experiment [5] and in experiment [6] was inactive. The call in [7], in experiment [8], in experiment [9], in experiment [10], in [11] and in experiment [12] was inactive. Besides, the compound was called inactive in experiment [13], in experiment [14], in experiment [15], in experiment [16] and in [17].

As to `Cc1ccc(C(C)(C)C)c(O)c1`, the outcome in experiment [1], in experiment [2], in [3], in [4], in [5] and in [6] was inactive. Moreover, the compound was called inactive in experiment [7], in experiment [8], in experiment [10], in experiment [11], in experiment [12] and in experiment [13]. For the same compound, the compound was called inactive in [14], in [15] and in [17]. Further, the AC50 in experiment [9] was 25.6 µM (active).

For the compound `O=C(O)c1cccnc1`, the call in experiment [1], in [2], in experiment [3], in [4], in [5] and in [6] was inactive. The outcome in [7], in experiment [8], in experiment [9], in experiment [10], in experiment [11] and in experiment [12] was inactive. The call in [13], in [15], in [16], in experiment [18] and in [17] was inactive.

Regarding `Cn1cnc2c1c(=O)[nH]c(=O)n2C`, the call in experiment [1], in [2], in experiment [3], in experiment [4], in experiment [5] and in [6] was inactive. The compound was called inactive in experiment [7], in experiment [10] and in experiment [17].

As for `NC=O`, the result in [1], in [2], in experiment [3], in [4], in [5] and in experiment [6] was inactive. Further, the compound was classed as inactive in experiment [7], in experiment [8], in experiment [9], in experiment [10], in experiment [11] and in experiment [12]. The result in experiment [13], in experiment [14], in experiment [15], in experiment [16], in experiment [19] and in [17] was inactive.

The values are drawn from PubChem BioAssay (EPA / NIEHS).
